# For part of these data: Potency and affinity values are given separately. Active and inactive are the calls of the source.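 Rule for the calls, unless noted: active = fitted half-maximal concentration within the tested dose range, moderate curve steepness, a statistically real signal drop, and little compound fluorescence or tag-binding interference; inactive = the rest.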
# Experiments:
# [1] = molecular target: Cell division control protein 42 homolog (Homo sapiens) (UniProt P60953); experiment: activated mutant Cdc42 GTP-binding inhibitors, dose response, biochemical, multiplex bead flow cytometry, Bodipy-FL-GTP (AID 1333)
# [2] = molecular target: Cell division control protein 42 homolog (Homo sapiens) (UniProt P60953); experiment: wildtype Cdc42 GTP-binding inhibitors, dose response, biochemical, multiplex bead flow cytometry, Bodipy-FL-GTP (AID 1334;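 active = fitted half-maximal concentration within the tested range, moderate curve steepness, significant signal drop, and little compound fluorescence or bead-linkage interference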); conditions: bead-based flow cytometry, Bodipy-FL-GTP binding to GST-Cdc42; at 100 µM (top of the series) unless noted
# [3] = molecular target: GTPase HRas (Homo sapiens) (UniProt P01112); experiment: inhibitors of GTP binding to wildtype Ras, dose response, biochemical, multiplex bead flow cytometry (AID 1335;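 active = fitted half-maximal concentration within 10 nM to 100 µM, steepness 0.5 to 2, significant signal drop, low assay interference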); conditions: bead-based flow cytometry, Bodipy-GTP binding to GST-Ras; at 100 µM (top of the series) unless noted
# [4] = system: Ras-related protein Rab-7a (dog), GTP binding; experiment: Rab7 GTP binding inhibitors, potency, dose response, biochemical, wildtype, multiplex bead flow cytometry (AID 1336; call rule not given here)
# [5] = molecular target: Ras-related C3 botulinum toxin substrate 1 (Homo sapiens) (UniProt P63000); experiment: wildtype Rac1 GTP binding inhibitors, dose response, biochemical, multiplex bead flow cytometry (AID 1340;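 active = dose curve with midpoint inside tested range, moderate steepness, plateau gap beyond fit error, low compound glow and bead-link interference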); conditions: GST-Rac1 beads, Bodipy-FL-GTP binding; at 100 µM (top of the series) unless noted
# [6] = molecular target: GTPase HRas (Homo sapiens) (UniProt P01112); experiment: activated Ras mutant GTP binding inhibitors, dose response, biochemical, multiplex bead flow cytometry (AID 1341;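 active = dose-response curve with midpoint inside the tested range, moderate steepness, significant amplitude and little compound fluorescence or bead-attachment interference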;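 note: GST-tagged constitutively activated Ras mutant immobilized on beads and multiplexed with other GTPases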)
# Chain of GTPase HRas (Homo sapiens) (P01112 whole entry, looked up): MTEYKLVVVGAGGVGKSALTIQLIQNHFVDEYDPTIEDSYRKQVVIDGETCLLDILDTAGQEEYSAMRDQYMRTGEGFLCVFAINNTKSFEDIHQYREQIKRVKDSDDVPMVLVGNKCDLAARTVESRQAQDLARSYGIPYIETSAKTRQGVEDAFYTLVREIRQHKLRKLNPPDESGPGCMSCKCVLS
# Chain of Cell division control protein 42 homolog (Homo sapiens) (P60953 whole entry, looked up): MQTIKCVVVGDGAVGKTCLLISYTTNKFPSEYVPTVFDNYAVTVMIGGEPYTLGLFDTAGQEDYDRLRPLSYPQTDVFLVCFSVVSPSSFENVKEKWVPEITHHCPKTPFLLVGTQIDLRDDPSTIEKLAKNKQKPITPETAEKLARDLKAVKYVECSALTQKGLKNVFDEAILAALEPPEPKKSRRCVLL
SMILES,outcome [1],"fluorescence, percent of control (lower = inhibition) [2]","GTP binding, percent of control [3]",outcome [4],"GTP binding signal, raw median fluorescence (lower = inhibition) (MCF (arbitrary fluorescence units)) [5]",outcome [6]
CCC(C)(C)NC(=O)c1ccc2c(c1)N(CC(=O)OC)C(=O)C(C)(C)O2,inactive,34.2%,82.4%,inactive,253,inactive
O=C(O)c1ccc(CNCc2cccc(Br)c2)s1,inactive,62.4%,89.5%,inactive,33.7,inactive
CCOC(=O)C1(Cc2cccc(F)c2)CCN(Cc2nc(CC)[nH]c2C)CC1,inactive,48.2%,90.4%,inactive,274,inactive
CCOC(=O)c1c(CSc2ccccc2)n(C)c2cc(Br)c(OCC(O)CNC(CO)(CO)CO)cc12 (configuration not stated),inactive,94.1%,147%,inactive,320,inactive
Cc1ccc(C2=NN(S(=O)(=O)c3ccccc3)C(c3ccccc3O)C2)cc1 (configuration not stated),inactive,50.2%,104%,inactive,158,inactive
CCC(C)C(=O)Nc1ccc(OC)cc1OC (configuration not stated),inactive,92.4%,161%,inactive,186,inactive
Cc1cc(C)nc(Nc2nc(=O)c3ccccc3s2)n1,inactive,50.5%,61.9%,inactive,205,inactive
CC1(C)CC2CC(C)(CN2C(=O)c2cccs2)C1 (configuration not stated),inactive,43.3%,59.5%,inactive,184,inactive
Cc1c(C=O)c2ccccn2c1C(=O)c1ccc(Cl)c([N+](=O)[O-])c1,inactive,31.5%,78.3%,inactive,247,inactive
Cc1ccc(S(=O)(=O)N(C)C)cc1NC(=O)COC(=O)c1ccc(Cl)cc1,inactive,39.2%,86%,inactive,265,inactive
CC(C)N(C(=O)Cn1cnc2cc([N+](=O)[O-])ccc2c1=O)C(C)C,inactive,34.2%,76.5%,inactive,156,inactive
C/C(=N\Nc1ccc(S(N)(=O)=O)cc1[N+](=O)[O-])c1ccc2c(c1)OCO2,inactive,36.3%,79.8%,inactive,220,inactive
Cc1ccc(OCc2ccccc2C)c(C(=O)O)c1,inactive,58.3%,207%,inactive,54.4,inactive
COc1cc(C)c2c(c1C=O)Oc1c(c(C)c(O)c3c1C(O)OC3=O)OC2=O (configuration not stated),inactive,54.3%,102%,inactive,135,inactive
N#C/C(=C/c1ccc(-c2cc(C(=O)O)cc(C(=O)O)c2)o1)c1nc2ccccc2s1,inactive,27%,66.4%,inactive,110,inactive
CC1=NC(=O)C(N=Nc2ccccc2C(=O)O)N1c1ccccc1 (configuration not stated),inactive,28.8%,69.9%,inactive,180,inactive
COc1cc(/C=C2\SC(c3ccccc3)=NC2=O)cc(Cl)c1O,inactive,26.3%,71%,inactive,190,inactive
COc1cccc(-n2c(SCC(=O)NCCC3=CCCCC3)nc3n[nH]c(C)c3c2=N)c1,inactive,70.4%,132%,inactive,140,inactive
C=CCn1c(COc2ccc(F)cc2)nnc1SCC(=O)c1c[nH]c2c(CC)cccc12,inactive,50.5%,60.7%,inactive,190,inactive
COc1ccccc1OCc1cccc(C(=O)O)c1,inactive,64.9%,92.8%,inactive,42,inactive
COc1ccc(CC2(CO)CCN(S(=O)(=O)c3sccc3C)CC2)cc1,inactive,35.4%,82.2%,inactive,273,inactive
COc1ccc(/C=N/NC(=O)c2cccnc2)cc1Cn1nc([N+](=O)[O-])c(Br)c1C,inactive,31.2%,67%,inactive,153,inactive
Cn1c(SCC(=O)Nc2cc(C(C)(C)C)nn2-c2ccccc2)nc2ccccc21,inactive,46.2%,64.7%,inactive,0,inactive
COC(=O)c1cccc(Nc2cc(C)nc(-c3ccccc3O)n2)c1,inactive,43.1%,54.2%,inactive,148,inactive
N#CC(C#N)=C1C=CC=CN1/C(=C\c1ccccc1Cl)C(=O)c1ccccc1,inactive,26.2%,76.3%,inactive,226,inactive
CSc1nsc(SC)c1NC(=O)OC1CCCCC1,inactive,43%,63.4%,inactive,196,inactive
CCOC(=O)c1sc(NC(=O)CSc2nnc(Cc3ccccc3)o2)c(C#N)c1C,inactive,36.5%,56.1%,inactive,118,inactive

# Source: PubChem BioAssay
